Reference: PubChem BioAssay (Tox21)
Values without a mark were called inactive. A call without a number means that no potency is given here. The source made the active and inactive calls. Calls come from the whole dose curve; as a rule, active = well fitted activation curve with a large enough effect in the repeat runs; inconclusive = weak or mixed curves; inactive = flat fitted curve, though single readings scatter.

Biological target: KiSS-1 receptor (Homo sapiens) (UniProt Q969F8)
Assay: Human kisspeptin (KISS1R) small molecule agonists, calcium flux assay in KISS1R-HEK293 cells (AID 1920064)
Method in brief: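 HEK293 cells stably expressing human KISS1R were plated 18 h at 37 °C, loaded with calcium dye for 1 h at 37 °C, then given compound by pin tool. Fluorescence (Ex/Em 480/540) was read kinetically for 3 min.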

Sequence of KiSS-1 receptor (Homo sapiens) (Q969F8 whole entry, looked up): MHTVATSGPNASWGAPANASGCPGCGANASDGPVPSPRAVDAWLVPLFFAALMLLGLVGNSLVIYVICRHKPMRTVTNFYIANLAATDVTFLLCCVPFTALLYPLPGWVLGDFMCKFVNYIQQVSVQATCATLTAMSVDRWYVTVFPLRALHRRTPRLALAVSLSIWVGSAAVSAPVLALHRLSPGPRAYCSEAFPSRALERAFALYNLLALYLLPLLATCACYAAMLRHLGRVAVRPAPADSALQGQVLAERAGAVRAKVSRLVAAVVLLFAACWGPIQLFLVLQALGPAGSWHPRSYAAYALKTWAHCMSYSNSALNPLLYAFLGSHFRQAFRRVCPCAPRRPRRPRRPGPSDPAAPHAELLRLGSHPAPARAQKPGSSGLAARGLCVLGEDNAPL

Row | Structure (SMILES) | Potency | activation
1 | C[C@H]1C[C@H](O)c2ccsc2S1(=O)=O | inactive | 
2 | CC(C)C(=O)O | inactive | 
3 | CCN1CCC[C@H]1CNC(=O)c1c(O)c(Cl)cc(Cl)c1OC | inactive | 
4 | CC(=C(CCOC(=O)C(C)C)SSC(CCOC(=O)C(C)C)=C(C)N(C=O)Cc1cnc(C)nc1N)N(C=O)Cc1cnc(C)nc1N | inactive | 
5 | CCN(CC)CC(=O)OCC(=O)[C@@]1(O)CC[C@H]2[C@@H]3CCC4=CC(=O)CC[C@]4(C)[C@H]3[C@@H](O)C[C@@]21C | inactive | 
6 | CC[C@H](C)[C@@H](C(=O)O)n1sc2ccccc2c1=O | inactive | 
7 | COC(=O)C1=C(C)NC(C)=C(C(=O)OCCN(C)Cc2ccccc2)C1c1cccc([N+](=O)[O-])c1 (centres undefined) | inactive | 
8 | O=C(O)c1cccc(C[C@@H]2COc3ccc(OCc4nc5cc(F)ccc5s4)cc3[C@@H]2O)c1 | inactive | 
9 | NS(=O)(=O)c1ccccc1Cl | inactive | 
10 | CC(C)OCCO | inactive | 
11 | CC(C)c1ccccc1O | inactive | 
12 | OC[C@H]1O[C@@](CO)(O[C@H]2O[C@H](CO)[C@@H](O)[C@H](O)[C@H]2O)[C@@H](O)[C@@H]1O | inactive | 
13 | CO[Si](CCCNCCN)(OC)OC | inactive | 
14 | CCCN1C=CN(C)C1 | inactive | 
15 | C[C@@H]1CC(=O)NN=C1c1ccc(NN=C(C#N)C#N)cc1 | inactive | 
16 | CC1=CC[C@@H]2C[C@H]1C2(C)C |  | -0.901% [at 15.8 µM]
17 | Nc1cccc(N)n1 | inactive | 
18 | O=C(c1ccccc1)c1ccccc1O | inactive | 
19 | C=CC(=O)OCC(CO)(COC(=O)C=C)COC(=O)C=C | inactive | 
20 | CCCCOCCCC | inactive | 
21 | Cc1cccc(Nc2ccccc2C(=O)O)c1C | inactive | 
22 | Cc1oncc1C(=O)Nc1ccc(C(F)(F)F)cc1 | inactive | 

Row | Structure (SMILES) | Potency | activation
23 | O=C1NCCN1CCO | inactive | 
24 | NC(=O)c1ccc([N+](=O)[O-])cc1Cl | inactive | 
25 | CCc1c(Br)c(Br)c(Br)c(Br)c1Br | inactive | 
26 | N[C@H](Cc1c[nH]c2ccccc12)C(=O)O | inactive | 
27 | COS(=O)(=O)O | inactive | 
28 | N[C@@H](Cc1c[nH]c2ccccc12)C(=O)O | inactive | 
29 | Clc1cc(Cl)c(Cl)c(Cl)c1Cl | inactive | 
30 | O=C(c1ccc2c(c1)C(=O)OC2=O)c1ccc2c(c1)C(=O)OC2=O | inactive | 
31 | C=CC(C)CCC=C(C)C (centres undefined) | inactive | 
32 | O=C(Nc1ccc(Cl)cc1)Nc1ccc(Cl)c(Cl)c1 | inactive | 
33 | FC(F)(F)c1ccccc1 | inactive | 
34 | NCCOCCN | inactive | 
35 | CCCCN(CCCC)CCCCCCN(CCCC)CCCC | inactive | 
36 | NS(=O)(=O)c1ccccc1OC(F)(F)F | inactive | 
37 | COc1cc(N)c(Cl)cc1C(=O)NC1CCN(Cc2ccccc2)CC1 | inactive | 
38 | C=CC(=O)OCCN(CC)CC | inactive | 
39 | CC12CCC(C(=O)C1=O)C2(C)C (centres undefined) | inactive | 
40 | C1CCCNCCC1 | inactive | 
41 | O=C(O)[C@@H]1[C@H]2C[C@H]3c4[nH]c5ccccc5c4CCN3C[C@@H]2CC[C@@H]1O | inactive | 
42 | O=C1Cc2cc(Cl)ccc2N1 | inactive | 
43 | O=C(O)c1cc(N=Nc2ccc(S(=O)(=O)Nc3ccccn3)cc2)ccc1O | inactive | 
44 | CCc1ccccc1O | inactive | 

Row | Structure (SMILES) | Potency | activation
45 | CCN1C(=O)c2ccccc2C1Nc1ccc(OCCN2CCCCC2)cc1 (centres undefined) | inactive | 
46 | CN1CCCC1=O | inactive | 
47 | Cc1cccc(C)c1NC(=O)CN1CCCCCC1 | inactive | 
48 | CCCN1CCCC[C@H]1C(=O)Nc1c(C)cccc1C | inactive | 
49 | CC(C)N=C(N)/N=C(\N)Nc1ccc(Cl)cc1 | inactive | 
50 | CC(=O)c1cc2ccccc2s1 | inactive | 
51 | O=C(NCN1CCOCC1)c1cnccn1 | inactive | 
52 | Cc1cc(C)c(S(=O)(=O)O)cc1N=Nc1cc(S(=O)(=O)O)c2ccccc2c1O | inactive | 
53 | O=[N+]([O-])c1cncn1CCN1CCOCC1 | inactive | 
54 | CCSC(=O)N(CC(C)C)CC(C)C | inactive | 
55 | CN(C)CCCNCCCN(C)C | inactive | 
56 | Nc1c(S(=O)(=O)O)cc(Br)c2c1C(=O)c1ccccc1C2=O | inactive | 
57 | CC(C)(c1ccc(O)cc1)c1ccc(O)cc1 | inactive | 
58 | CC(C)OC=O | inactive | 
59 | C1=CCC2CC=CC2C1 (centres undefined) | inactive | 
60 | CC(=O)Nc1ccc(C)cc1 | inactive | 
61 | COC(=O)c1ccc(C)cc1C1=NC(C)(C(C)C)C(=O)N1 (centres undefined) | inactive | 
62 | COc1ccc(N)c(C)c1 | inactive | 
63 | CCCCCOC(C)=O | inactive | 
64 | O=C(Oc1ccccc1)c1ccccc1 | inactive | 
